Data from PubChem BioAssay AID1345085 (National Center for Advancing Translational Sciences (NCATS), 2018).
Results filed as inconclusive are left out. Calls of active or inactive are those of the source. Calls follow the shape of the dose curve; as a rule, active = well fitted cell-killing curve with a large enough effect; inconclusive = small, poorly fitted or top-dose-only effect, or effect the other way; inactive = no such curve, though single readings can be large or run the other way.

Tested on: JEG-3
Assay: Confirmatory qHTS for gynecologic anti-cancer compounds from libraries of approved drugs and bioactive compounds; also: nearly all actives have a fitted effect of over 55% in size
Conditions: gynecologic cancer cell panel viability, ATPlite luminescence, 48 h; series mostly up to 57.6 µM
Outline: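 Viability is measured as ATP-dependent luciferase light using ATPlite, read 15 min after reagent addition at room temperature. Compounds, in DMSO, span 57.5 uM down to 0.977 nM over 11 threefold steps for 48 h.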
Potency is read from the fitted curve at half-maximal effect.

Question: With `Cc1ccc(C(=O)N(CCCN)C(c2nc3cc(Cl)ccc3c(=O)n2Cc2ccccc2)C(C)C)cc1` (stereo not drawn) as the compound, how does the Potency read?
Answer: 0.0153 µM (active)

Question: With `C[C@]12CCC(=O)C=C1[C@@H]1C[C@@H]1[C@H]1[C@@H]3[C@@H]4C[C@@H]4[C@@]4(CCC(=O)O4)[C@@]3(C)CC[C@@H]12` as the compound, how does the Potency read?
Answer: inactive

Question: `Cn1cnc2c(F)c(Nc3ccc(Br)cc3F)c(C(=O)NOCCO)cc21` was tested. Which Potency did it give?
Answer: inactive

Question: How did the Potency turn out when `O=C(c1ccc(F)c(F)c1Nc1ccc(I)cc1F)N1CC(O)([C@@H]2CCCCN2)C1` was run?
Answer: 24.3 µM (active)

Question: `COc1ccccc1N1CCN(CC(O)COc2cccc3ccccc23)CC1` (stereo not drawn) was tested. Which Potency did it give?
Answer: inactive

Question: Which Potency does the source give for `CC(C)Nc1cc(-c2c[nH]c(C(=O)N[C@H](CO)c3cccc(Cl)c3)c2)c(Cl)cn1` here?
Answer: 27.3 µM (active)

Question: Which Potency does the source give for `CN(C)C(CCOc1cccc2ccccc12)c1ccccc1` (stereo not drawn) here?
Answer: inactive

Question: For `Cc1cc(C(=O)N2CCN(c3cccc(Cl)c3)CC2)n(-c2ccccc2)n1`, which Potency is on record?
Answer: 3.43 µM (active)

Question: For `CCC1=CC2CN(C1)Cc1c([nH]c3ccccc13)[C@@](C(=O)OC)(c1cc3c(cc1OC)N(C)[C@H]1[C@@](O)(C(=O)OC)[C@H](OC(C)=O)[C@]4(CC)C=CCN5CC[C@]31[C@@H]54)C2` (stereo partly drawn), which Potency is on record?
Answer: 0.0943 µM (active)

Question: Which Potency does the source give for `Cc1csc(NC(=O)c2sc3nc4c(c(C(F)(F)F)c3c2N)CCC4)n1` here?
Answer: 13.7 µM (active)

Question: For `COc1cc2c(c(OC)c1OC)-c1ccc(OC)c(=O)cc1[C@@H](NC(C)=O)CC2`, which Potency is on record?
Answer: 0.178 µM (active)

Question: For `Cc1cnc(Nc2ccc(F)cc2Cl)nc1-c1c[nH]c(C(=O)NC(CO)c2cccc(Cl)c2)c1` (stereo not drawn), which Potency is on record?
Answer: inactive

Question: `CCCCc1nc2cc(/C=C/C(=O)NO)ccc2n1CCN(CC)CC` was tested. Which Potency did it give?
Answer: 1.53 µM (active)

Question: `O=C(O)C1(Cc2cccc(Nc3nccs3)n2)CCC(Oc2cccc(Cl)c2F)CC1` (stereo not drawn) was tested. Which Potency did it give?
Answer: inactive

Question: `C[C@]12CCC(=O)C=C1CC[C@@H]1[C@@H]2[C@@H](O)C[C@@]2(C)[C@H]1CC[C@]2(O)C(=O)CO` was tested. Which Potency did it give?
Answer: inactive

Question: `Cc1ccc(C(N)=O)cc1Nc1nccc(-c2cn(C(C)C)c3cnccc23)n1` was tested. Which Potency did it give?
Answer: 7.69 µM (active)

Question: With `CCn1c(-c2nonc2N)nc2c(C#CC(C)(C)O)ncc(OCC3CCCNC3)c21` (stereo not drawn) as the compound, how does the Potency read?
Answer: inactive

Question: `O=C(Nc1cccnc1)N1CCC(Cc2cccc(Oc3ccc(C(F)(F)F)cn3)c2)CC1` was tested. Which Potency did it give?
Answer: 7.69 µM (active)

Question: `Cc1nc(N)nc(N)c1-c1ccc(Cl)c(Cl)c1` was tested. Which Potency did it give?
Answer: 17.2 µM (active)

Question: How did the Potency turn out when `O=C(CCCCCCNC(=O)c1cnc(N(c2ccccc2)c2ccccc2)nc1)NO` was run?
Answer: 7.69 µM (active)

Question: How did the Potency turn out when `Cc1cc(C2CCCCC2)n(O)c(=O)c1` was run?
Answer: 11.1 µM (active)

Question: `CCN(CC)CCCC(C)Nc1c2ccc(Cl)cc2nc2ccc(OC)cc12` (stereo not drawn) was tested. Which Potency did it give?
Answer: 43.2 µM (active)

Question: Which Potency does the source give for `CO[C@@]12[C@H](COC(N)=O)C3=C(C(=O)C(C)=C(N)C3=O)N1C[C@@H]1N[C@@H]12` here?
Answer: inactive

Question: Which Potency does the source give for `Cc1cnc(Nc2cccc(CN3CCOCC3)c2)nc1Nc1cccc(S(=O)(=O)NC(C)(C)C)c1` here?
Answer: 17.2 µM (active)

Question: `CN(C[C@@H]1COCCO1)S(=O)(=O)Nc1ccc2ccc3ncc(-c4cnn(C)c4)cc3c(=O)c2c1` was tested. Which Potency did it give?
Answer: inactive

Question: Which Potency does the source give for `CCCCc1oc2ccc(NS(C)(=O)=O)cc2c1C(=O)c1ccc(OCCCN(CCCC)CCCC)cc1` here?
Answer: 27.3 µM (active)

Question: Which Potency does the source give for `Cn1c(=O)c(-c2c(Cl)cccc2Cl)cc2cnc(Nc3cccc(C(=O)O)c3)nc21` here?
Answer: inactive

Question: For `O=C(Nc1cn[nH]c1-c1nc2ccc(CN3CCOCC3)cc2[nH]1)NC1CC1`, which Potency is on record?
Answer: 12.2 µM (active)

Question: Which Potency does the source give for `Cn1cc(-c2ccc3ncc(Cc4ccc5ncccc5c4)n3n2)cn1` here?
Answer: inactive

Question: For `CN1CCN(Cc2ccc(NC(=O)Nc3ccc(Oc4cc(NC(=O)C5CC5)ncn4)cc3)cc2C(F)(F)F)CC1`, which Potency is on record?
Answer: 0.243 µM (active)

Question: Which Potency does the source give for `COCCOc1nc(-c2ccc(Cl)c(Cl)c2)n(-c2ccc(NC(=O)CCl)cc2)n1` here?
Answer: 19.3 µM (active)

Question: How did the Potency turn out when `CCN(CC)CCCC(C)Nc1ccnc2cc(Cl)ccc12` (stereo not drawn) was run?
Answer: inactive

Question: For `CS(=O)(=O)c1ccc(-c2cnc(N)c(C(=O)Nc3ccccc3)n2)cc1`, which Potency is on record?
Answer: inactive
